Results from PubChem BioAssay AID743245 (National Center for Advancing Translational Sciences (NCATS), 2014).
This is one part of the list. Inconclusive results are not listed. Activity calls are given as the source filed them. The call rests on the fitted dose curve; in most records, active means well fitted inhibition curve with a large enough effect; inconclusive means small, poorly fitted or top-dose-only effect; inactive means flat fitted curve, though single readings scatter.
Further: nearly all actives have a fitted effect of over 70% in size.

These molecules were tested against ATP-dependent Clp protease proteolytic subunit (Bacillus subtilis (strain 168)) (UniProt P80244) (assay: qHTS Assay for Activators of ClpP: Hit Validation of Inhibitors). Details: purified B. subtilis ClpP, FRET-FV substrate cleavage, 20 min; series mostly up to 57.5 µM.
Sequence of ATP-dependent Clp protease proteolytic subunit (Bacillus subtilis (strain 168)) (P80244 whole entry, looked up): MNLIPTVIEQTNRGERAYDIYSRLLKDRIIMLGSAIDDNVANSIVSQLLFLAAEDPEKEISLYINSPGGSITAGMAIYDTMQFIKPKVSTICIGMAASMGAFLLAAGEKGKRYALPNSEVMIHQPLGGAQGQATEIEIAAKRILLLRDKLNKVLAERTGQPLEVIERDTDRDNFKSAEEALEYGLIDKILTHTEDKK
Text: The Clp protease proteolytic subunit (ClpP) is the core unit of the Clp complex belonging to the peptidase family S14 that hydrolyzes protein into small peptides in the presence of ATP and magnesium. It is ubiquitously expressed and is the major protease in bacteria. […] Unlike common antibiotics that simply interfere with the essential enzyme activity, ADEP binding activates the ClpP core in the absence of the regulatory Clp-ATPases leading to uncontrolled proteolysis and eventually cell death. Activators binding to the docking site on ClpP can also block formation of the ClpXP and ClpA/C-P holoenzyme complexes interfering with the normal biological functions of ClpP and thus have the potential to become new anti-microbials. To identify activators of ClpP, a FRET based quenching reversal assay was developed using a purified B. subtilis ClpP and a decapeptide substrate (FRET-FV). The FRET-FV is tagged with a fluorescent molecule amino benzoic acid (donor) at the N-terminus and a nitrotyrosine quencher (acceptor) at the C-terminus. FRET-FV cleaves upon activation of ClpP with ADEP treatement and reverses the quenching effect of the nitrotyrosine causing an increase in fluorescence emission signal at 430nm. This assay was used to screen the Molecular Libraries Small Molecule Repository (MLSMR). NIH Molecular Libraries Probe Production Centers Network [MLPCN] NIH Chemical Genomics Center [NCGC] MLPCN Grant: MH095569 Assay Submitter (PI): Michael Maurizi, National Cancer Institute
Two and a half microL/well of purified enzyme solution (final concentrations 10 microg/mL B. subtilis ClpP in 100 mM Tris/HCl pH8, 100 mM KCl, 0.05% low protease BSA, 2.5% glycerol, 0.01% Tween-20 buffer) was dispensed into 1536-well assay plates (Greiner, black solid, medium-binding plates) with Aurora Discovery BioRAPTR Flying Reagent Dispenser (FRD, Beckton-Dickenson). Compound solution (23 nL) was transferred to the assay plate using Kalypsys pin tool equipped with a 1536-pin tool. One and a half microL/well substrate solution (final concentrations 3 microM FRET-FV substrate in 100 mM Tris/HCl pH8, 100 mM KCl, 0.05% low protease BSA, 2.5% glycerol, 0.01% Tween-20 buffer) was then added for a total of 4 microL final reaction volume. FRET signals at time 0 and after 20 min room temperature incubation were obtained using the PerkinElmer Envision plate reader with 320nm excitation and 430nm emission filters. Delta FRET value (Time 20 - Time 0) was calculated and normalized to the delta FRET value of positive control ADEP (5.8 microM final concentration) and negative control DMSO and no enzyme wells.
`CCN(CCCNC(=O)c1cc2c(=O)n(CC)c3ccccc3c2s1)Cc1ccccc1` was tested, and the Potency was “inactive”.
In the case of `Cc1cccc(NC(=O)c2nnn(CC(=O)Nc3ccc(C(C)C)cc3)c2N)c1C`, the Potency is reported as “inactive”.
For `COc1ccccc1NC(=O)c1oc2ccccc2c1NC(=O)COc1ccccc1OC`, the Potency was 21.7 µM (active).
In the case of `CCOc1ccc(-c2cc(C)n3nc(C(=O)Nc4ccc(C)c(C)c4)cc3n2)cc1`, the Potency is reported as “inactive”.
With `CCOC(=O)N1CCN(C(=O)c2ccc3nc4cc(Cl)ccc4c(=O)n3c2)CC1` the Potency was 27.3 µM (active).
In the case of `O=C(Nc1ccc2oc(-c3ccc4ccccc4c3)nc2c1)c1cccs1`, the Potency is reported as 10.9 µM (active).
In the case of `COc1ccccc1CNC(=O)c1ccccc1NC(=O)c1nsc2ccccc12`, the Potency is reported as 24.3 µM (active).
`COc1ccc(CNC(=O)COC(=O)CCS(=O)(=O)c2ccc(C)cc2)cc1OC` was tested, and the Potency was “inactive”.
With `CN(C(=O)c1cc2c(=O)n3ccccc3nc2s1)C1CCCCC1` the Potency was 13.7 µM (active).
With `CCCCN(C)c1ccc([N+](=O)[O-])cc1` the Potency was “inactive”.
In the case of `Fc1cc(F)c2nc(Nc3nc4c(F)cccc4s3)sc2c1`, the Potency is reported as 4.85 µM (active).
For `COc1cc2[nH]c(=O)n(Cc3ccc(C(=O)NCc4ccc(C)cc4)cc3)c(=O)c2cc1OC`, the Potency was “inactive”.
For `COc1ccc(CCNC(=O)c2ccc3c(c2)sc2nc(-c4ccc(C)cc4)cn23)cc1OC`, the Potency was 27.3 µM (active).
For `Cc1cccc(-c2oc3ccc(-c4ccc5c(c4)OCO5)cc3c2C#Cc2cncn2C)c1`, the Potency was 24.3 µM (active).
With `Cc1nc2sc(C)c(C)n2c(=O)c1S(=O)(=O)NCCc1ccc(Cl)cc1` the Potency was 24.3 µM (active).
With `CCOc1ccc(-c2nnc(-c3ccco3)o2)cc1` the Potency was 21.7 µM (active).
With `CC(C)n1c(-c2cccs2)nc2ccccc21` the Potency was 21.7 µM (active).
`CCCCn1c(=O)c2oc3ccccc3c2n(CC(=O)Nc2ccccc2OC)c1=O` was tested, and the Potency was “inactive”.
